Assay [1] is described as follows: qHTS to identify inhibitors of the type 1 interferon - major histocompatibility complex class I in skeletal muscle: primary screen against the NCATS Mechanism Interrogation Plate v5.0 (MIPE) Libary (AID 1347411). Also: nearly all actives have a fitted effect of over 65% in size. Also: potency is read from the fitted curve at half-maximal effect. In outline: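 Cells were genome-edited human myoblasts carrying a HiBit tag on endogenous HLA-B. They were treated with IFN-beta (4.0 ng/ml) and titrated compounds (top 46 uM) for 24 hrs before lytic HiBiT detection.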
For orientation: In qHTS, concentration-response curves come from the screen itself.

In assay [2] the target is Calcium and integrin-binding protein 1 (Homo sapiens) (UniProt Q99828). Kind of assay: Primary qHTS for Identification of Calcium Integrin Binding Protein 1 (CIB1) Competitor (AID 1508620).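 Also: GST tagged CIB1 binding a fluorescein labelled alphaIIb integrin peptide tracer; top concentration of the series differs between compounds.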 Put shortly:
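CIB1-GST (1 uM final) and compound incubated 15 min at room temperature before adding FITC-alphaIIb peptide tracer (100 nM final). Competition for binding read by fluorescence polarization (ex 480, em 540) after another 15 min at room temperature.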

A short description of assay [3]: Primary qHTS for inhibitors of nuclear receptor binding SET domain protein 2 (NSD2) in an isogenic RCH-ACV NSD2 p.E1099K mutant (9B) (AID 1645876). Also: nearly all actives have a fitted effect of over 70% in size. Also: potency is read from the fitted curve at half-maximal effect.
Assay [4] has as its target Cytochrome P450 2C9 (Homo sapiens) (UniProt P11712). The experiment in a line: Cytochrome P450 family 2 subfamily C member 9 (CYP2C9) small molecule antagonists: luciferase biochemical (cell-free) qHTS assay (AID 1645842; active = well fitted curve in the direction sought with a large enough effect in the repeat runs; an effect the other way counts as inactive or inconclusive; also: nearly all actives have a fitted effect of over 55% in size; also: potency is read from the fitted curve at half-maximal effect). Put shortly:
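Luminescence, after 20 min with luciferin detection reagent, reflected CYP2C9 turnover during a 1 h NADPH-driven reaction at 37C. Enzyme-substrate mix contained 0.4% bovine serum albumin and was preincubated with compound 10 min at room temperature.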

Molecules are shown by their SMILES. Results filed as inconclusive are left out. Entries that show only a call come without a potency. Activity calls are given as the source filed them. Unless noted, calls follow the shape of the dose curve; as a rule, active = well fitted curve in the direction sought with a large enough effect; inconclusive = small, poorly fitted or top-dose-only effect, or another doubt; inactive = no such curve, though single readings can be large; an effect the other way counts as inactive or inconclusive.

Sequence of Calcium and integrin-binding protein 1 (Homo sapiens) (Q99828 whole entry, looked up): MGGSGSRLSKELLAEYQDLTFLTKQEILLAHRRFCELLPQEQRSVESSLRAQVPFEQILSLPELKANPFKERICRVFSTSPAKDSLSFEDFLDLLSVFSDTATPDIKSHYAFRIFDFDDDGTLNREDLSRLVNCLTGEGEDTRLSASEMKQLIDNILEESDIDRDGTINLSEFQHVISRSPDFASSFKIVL
Sequence of Cytochrome P450 2C9 (Homo sapiens) (P11712 whole entry, looked up): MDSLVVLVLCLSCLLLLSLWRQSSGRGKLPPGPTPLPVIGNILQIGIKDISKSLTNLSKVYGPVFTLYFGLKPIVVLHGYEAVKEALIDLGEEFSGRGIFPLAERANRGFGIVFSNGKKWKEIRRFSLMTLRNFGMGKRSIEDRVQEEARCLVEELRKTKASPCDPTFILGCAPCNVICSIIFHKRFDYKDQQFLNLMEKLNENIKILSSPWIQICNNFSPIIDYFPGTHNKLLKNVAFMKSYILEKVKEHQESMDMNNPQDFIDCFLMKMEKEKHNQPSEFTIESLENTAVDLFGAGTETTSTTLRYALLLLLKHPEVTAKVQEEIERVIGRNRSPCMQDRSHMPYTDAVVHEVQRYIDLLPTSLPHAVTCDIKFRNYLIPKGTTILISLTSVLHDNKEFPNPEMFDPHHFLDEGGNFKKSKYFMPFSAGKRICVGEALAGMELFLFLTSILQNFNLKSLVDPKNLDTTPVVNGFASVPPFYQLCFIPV

As for `FC(F)(F)c1ccc(Nc2nc(-c3c(C(F)(F)F)nc4ccccn34)cs2)cc1`, the values for the Potency in assay [1] and in assay [3] were 4.66 µM (active) and 0.417 µM (active), respectively. In assay [2], the Potency entry was “inactive”.
Turning to `COC(=O)N(C)c1c(N)nc(-c2nn(Cc3ccccc3F)c3ncccc23)nc1N`, the Potency result in assay [1], in assay [2] and in assay [3] was “inactive” each time. In addition, the Potency in assay [4] is 23.9 µM (active).
With `CN[C@@H]1[C@H](O[C@H]2[C@H](O[C@@H]3[C@@H](O)[C@H](O)[C@@H](N=C(N)N)[C@H](O)[C@H]3N=C(N)N)O[C@@H](C)[C@]2(O)C=O)O[C@@H](CO)[C@H](O)[C@H]1O`, the Potency result in assay [1], in assay [2] and in assay [3] was “inactive” throughout.
In the case of `C[C@@H](O)[C@H](NC(=O)c1ccc(C#Cc2ccc(CN3CCOCC3)cc2)cc1)C(=O)NO`, the Potency result in assay [2] is “inactive”.
Regarding `CCOCc1nc2c(N)nc3ccccc3c2n1CC(C)(C)O`, the Potency entry in assay [1], in assay [2], in assay [4] and in assay [3] was “inactive” in each case.
With `O=C(Nc1ccccc1-c1cn2c(CN3CCNCC3)csc2n1)c1ccc2ccccc2n1`, in assay [2], the Potency result is “inactive”.
Take `CS(=O)(=O)c1ccc(-c2nnc(/C=C/c3nnc(-c4ccc(C#N)cc4)o3)n2-c2ccccc2Cl)nc1`: the Potency result in assay [1], in assay [2] and in assay [3] was “inactive” each time.
With `CO[C@H]1C[C@@H]2CC[C@@H](C)[C@@](O)(O2)C(=O)C(=O)N2CCCC[C@H]2C(=O)O[C@H]([C@H](C)C[C@@H]2CC[C@@H](OP(C)(C)=O)[C@H](OC)C2)CC(=O)[C@H](C)/C=C(\C)[C@@H](O)[C@@H](OC)C(=O)[C@H](C)C[C@H](C)/C=C/C=C/C=C/1C`, the Potency is 18.6 µM (active) in assay [1] and 0.0118 µM (active) in assay [3]. Also, the Potency result in assay [2] was “inactive”.
For `N#C[C@@H]1CCCN1C(=O)CNC12CC3CC(CC(O)(C3)C1)C2`, in assay [2], the Potency result was “inactive”.
For `COC1C(=O)CCC2(CO2)C1(O)C1(C)OC1CC=C(C)C` (configuration not stated), in assay [2], the Potency entry is “inactive”.
As to `COc1ccc([C@@]2(O)c3c(ccc4c3OC(C)(CCC=C(C)C)C=C4)NC(=O)[C@@H]2OC)cc1` (some centres not stated), the Potency entry in assay [2] was “inactive”.
Still for that read-out and setting: the entry for `CC/C=C/CC1=C(CCCCC(CCC(=O)O)OC(C)=O)CCC1=O` (configuration not stated) is “inactive”.
For the compound `CC1=CC(=O)C2C(C)(C)CCC[C@]2(C)[C@H]1CO` (some centres not stated), the Potency result in assay [2] was “inactive”.
Regarding `C=C1C(=O)O[C@@H]2C[C@H](C)[C@@]3(O)C=C(C(C)=O)[C@]4(CC3C[C@H]12)C(=O)O[C@H]1C[C@@H](C)C(CCC(C)=O)=CC[C@H]14` (some centres not stated), the Potency entry in assay [2] was “inactive”.
On the same count and under the same terms, the entry for `COc1ccc(C2COc3cc(O)ccc3C2)c(O)c1` (configuration not stated) is “inactive”.
In the case of `C/C=C/C=C/C=C/C(=O)OC1C=C(C=O)C(O)(C(=O)O)C2(C)CCCC(C)(C)C12` (configuration not stated), the Potency entry in assay [2] was “inactive”.
For `COC(=O)N[C@H](C(=O)N1[C@@H]2CC[C@@H](C2)[C@H]1c1nc2ccc(-c3ccc4c(c3)C(F)(F)c3cc(-c5cnc([C@@H]6CCC7(CC7)N6C(=O)[C@@H](NC(=O)OC)C(C)C)[nH]5)ccc3-4)cc2[nH]1)C(C)C`, the Potency entry in assay [2] is “inactive”.
For the compound `CCC(C)C(=O)O[C@H]1CCC=C2C=C[C@H](C)[C@H](CC[C@@H](O)C[C@@H](O)CC(=O)O)[C@H]21` (some centres not stated), the Potency entry in assay [2] is “inactive”.
Take `C/C(=C/CO)CC[C@@H]1[C@@](C)(O)CCC2C(C)(C)CCC[C@]21C` (some centres not stated): the Potency result in assay [2] is “inactive”.
Take `C=C1C(=O)OC2CC3(C)C(CC12)C(C)=CC(O)C3OC(C)=O` (configuration not stated): in assay [2], the Potency entry was “inactive”.
`CO[C@H]1C[C@@H]2CC[C@@H](C)[C@@](O)(O2)C(=O)C(=O)N2CCCC[C@H]2C(=O)O[C@H]([C@H](C)C[C@H]2CC[C@@H](OP(C)(C)=O)[C@H](OC)C2)CC(=O)[C@H](C)/C=C(\C)[C@@H](O)[C@@H](OC)C(=O)[C@H](C)C[C@H](C)/C=C/C=C/C=C/1C`: the Potency result in assay [2] is “inactive”.
On the same count and under the same terms, the entry for `OC[C@@]1(O)CO[C@@H](OC[C@H]2O[C@@H](Oc3c[nH]c4ccccc34)[C@H](O)[C@@H](O)[C@@H]2O)[C@@H]1O` is “inactive”.
The same measure, in the same setting: the entry for `C/C1=C\CCC2=C[C@@H](OC2=O)c2c(C)coc2C1` is “inactive”.
Take `Cc1ccc(F)cc1C(=O)Nc1ccc(C(=O)N2Cc3cccn3Cc3ccccc32)c(Cl)c1`: the Potency entry in assay [2] was “inactive”.
`CO[C@H]1/C=C\O[C@@]2(C)Oc3c(C)c(O)c4c(O)c(c5c(nc6cc(C)ccn65)c4c3C2=O)NC(=O)/C(C)=C\C=C/[C@H](C)[C@H](O)[C@@H](C)[C@@H](O)[C@@H](C)[C@H](OC(C)=O)[C@@H]1C`: the Potency result in assay [2] was “inactive”.
Same read-out and setting: the entry for `CC12CCC(OC3OC(CO)C(O)C(OC4OC(CO)C(O)C(O)C4O)C3O)CC1=CCC1C2CCC2(C)/C(=C3/COC(=O)C3)CCC12O` (configuration not stated) is “inactive”.
As for `C/C1=C\C[C@]2(C)C(=O)C(O)=C([C@H](C)CO)[C@H]2C/C=C(\C)[C@@H](O)CC/C(C)=C/CC1`, in assay [2], the Potency entry is “inactive”.
As to `CN1CCN(C(=O)c2ccc3cc(CCNc4ncnc5ccc(C#N)cc45)ccc3c2)CC1`, the Potency result in assay [2] is “inactive”.

These data come from PubChem BioAssay (NCATS).
